# Assay results published in publication PMC11006913.
# Substitutions are numbered along the chain they refer to.
# Tests used:
# Assay in all cases: PBM; 200 nM protein, PBS
# Details in all cases: dsDNA, one strand shown
# ALX3 [1] = target: ALX3 (Homo sapiens, UniProt O95076 139-225, N203Q)
# ALX3 [2] = target: ALX3 (Homo sapiens, UniProt O95076 139-225)
# ALX3 [3] = target: ALX3 (Homo sapiens, UniProt O95076 139-225, L168Q)
# ALX3 [4] = target: ALX3 (Homo sapiens, UniProt O95076 139-225, L168V)
# ALX3 [5] = target: ALX3 (Homo sapiens, UniProt O95076 139-225, N203S)
# HOXD13 [6] = target: HOXD13 (Homo sapiens, UniProt P35453 263-343, T313R)
# HOXD13 [7] = target: HOXD13 (Homo sapiens, UniProt P35453 263-343)
# HOXD13 [8] = target: HOXD13 (Homo sapiens, UniProt P35453 263-343, T313A)
# NKX2-6 [9] = target: T1, NKX2-6 (Homo sapiens, UniProt A6NCS4 118-204)
# T1 sequence: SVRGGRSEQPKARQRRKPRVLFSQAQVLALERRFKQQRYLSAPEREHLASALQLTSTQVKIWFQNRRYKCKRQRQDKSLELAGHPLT
# NKX2-6 [10] = target: T2, NKX2-6 (Homo sapiens, UniProt A6NCS4 118-204, F151L)
# T2 sequence: T1 sequence with F34L
# VAX1 [11] = target: VAX1 (Homo sapiens, UniProt Q5SQQ9 86-172)
# VAX1 [12] = target: VAX1 (Homo sapiens, UniProt Q5SQQ9 86-172, T142I)
# VAX1 [13] = target: VAX1 (Homo sapiens, UniProt Q5SQQ9 86-172, K157R)
# PAX4 [14] = target: T3, PAX4 (Homo sapiens, UniProt O43316 9-242, F177V)
# T3 sequence: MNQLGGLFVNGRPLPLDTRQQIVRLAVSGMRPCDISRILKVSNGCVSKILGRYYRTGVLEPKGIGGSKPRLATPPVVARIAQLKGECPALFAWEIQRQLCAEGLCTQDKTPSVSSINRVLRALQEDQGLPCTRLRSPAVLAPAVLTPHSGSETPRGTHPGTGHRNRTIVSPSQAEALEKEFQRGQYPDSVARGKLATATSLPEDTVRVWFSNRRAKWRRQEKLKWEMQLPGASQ
# PAX4 [15] = target: T4, PAX4 (Homo sapiens, UniProt O43316 9-242, R227W)
# T4 sequence: T3 sequence with V169F, R219W
# PROP1 [16] = target: PROP1 (Homo sapiens, UniProt O75360 56-141)
# PROP1 [17] = target: PROP1 (Homo sapiens, UniProt O75360 56-141, R99H)
# PROP1 [18] = target: PROP1 (Homo sapiens, UniProt O75360 56-141, F88S)
# Sequence of PROP1 (Homo sapiens, UniProt O75360 56-141, F88S) (O75360 56-141 F88S): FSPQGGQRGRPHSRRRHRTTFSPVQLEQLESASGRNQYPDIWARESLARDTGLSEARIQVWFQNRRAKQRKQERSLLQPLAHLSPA
# Sequence of ALX3 (Homo sapiens, UniProt O95076 139-225, L168Q) (O95076 139-225 L168Q): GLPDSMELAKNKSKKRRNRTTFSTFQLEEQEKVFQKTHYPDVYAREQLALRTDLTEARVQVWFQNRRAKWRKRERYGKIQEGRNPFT
# Sequence of ALX3 (Homo sapiens, UniProt O95076 139-225, L168V) (O95076 139-225 L168V): as the sequence (O95076 139-225 L168Q) above, with Q30V counted along it
# Sequence of ALX3 (Homo sapiens, UniProt O95076 139-225) (O95076 139-225): as the sequence (O95076 139-225 L168Q) above, with Q30L counted along it
# Sequence of ALX3 (Homo sapiens, UniProt O95076 139-225, N203Q) (O95076 139-225 N203Q): as the sequence (O95076 139-225 L168Q) above, with Q30L, N65Q counted along it
# Sequence of ALX3 (Homo sapiens, UniProt O95076 139-225, N203S) (O95076 139-225 N203S): as the sequence (O95076 139-225 L168Q) above, with Q30L, N65S counted along it
# Sequence of HOXD13 (Homo sapiens, UniProt P35453 263-343, T313R) (P35453 263-343 T313R): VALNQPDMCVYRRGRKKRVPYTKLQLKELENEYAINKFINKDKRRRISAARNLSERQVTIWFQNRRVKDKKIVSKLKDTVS
# Sequence of VAX1 (Homo sapiens, UniProt Q5SQQ9 86-172, K157R) (Q5SQQ9 86-172 K157R): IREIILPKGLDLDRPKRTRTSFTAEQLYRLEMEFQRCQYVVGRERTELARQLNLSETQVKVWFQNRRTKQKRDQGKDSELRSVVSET
# Sequence of VAX1 (Homo sapiens, UniProt Q5SQQ9 86-172) (Q5SQQ9 86-172): as the sequence (Q5SQQ9 86-172 K157R) above, with R72K counted along it
# Sequence of PROP1 (Homo sapiens, UniProt O75360 56-141, R99H) (O75360 56-141 R99H): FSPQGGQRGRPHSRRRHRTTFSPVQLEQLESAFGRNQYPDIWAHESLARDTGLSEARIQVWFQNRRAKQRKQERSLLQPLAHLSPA
# Sequence of VAX1 (Homo sapiens, UniProt Q5SQQ9 86-172, T142I) (Q5SQQ9 86-172 T142I): as the sequence (Q5SQQ9 86-172 K157R) above, with T57I, R72K counted along it
# Sequence of HOXD13 (Homo sapiens, UniProt P35453 263-343) (P35453 263-343): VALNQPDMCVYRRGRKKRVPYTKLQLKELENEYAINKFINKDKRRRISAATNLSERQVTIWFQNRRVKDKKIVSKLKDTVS
# Sequence of PROP1 (Homo sapiens, UniProt O75360 56-141) (O75360 56-141): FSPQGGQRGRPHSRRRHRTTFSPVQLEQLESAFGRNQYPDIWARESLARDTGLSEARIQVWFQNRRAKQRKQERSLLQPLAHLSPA
# Sequence of HOXD13 (Homo sapiens, UniProt P35453 263-343, T313A) (P35453 263-343 T313A): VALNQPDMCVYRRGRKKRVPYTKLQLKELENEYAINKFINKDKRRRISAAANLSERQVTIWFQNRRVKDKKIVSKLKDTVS
sequence,measurement,setting,value
CCCCCCAA,binding signal,ALX3 [1],"7.79 upbm affinity estimate (log intensity, higher = more binding, comparable within an allelic series)"
same,binding signal,ALX3 [2],"7.79 upbm affinity estimate (log intensity, higher = more binding, comparable within an allelic series)"
same,binding signal,ALX3 [3],"7.64 upbm affinity estimate (log intensity, higher = more binding, comparable within an allelic series)"
same,binding signal,ALX3 [4],"7.7 upbm affinity estimate (log intensity, higher = more binding, comparable within an allelic series)"
same,binding signal,ALX3 [5],"7.81 upbm affinity estimate (log intensity, higher = more binding, comparable within an allelic series)"
AGGGGGGC,binding signal,ALX3 [1],"7.49 upbm affinity estimate (log intensity, higher = more binding, comparable within an allelic series)"
same,binding signal,ALX3 [2],"7.66 upbm affinity estimate (log intensity, higher = more binding, comparable within an allelic series)"
same,binding signal,ALX3 [3],"7.62 upbm affinity estimate (log intensity, higher = more binding, comparable within an allelic series)"
same,binding signal,ALX3 [4],"7.47 upbm affinity estimate (log intensity, higher = more binding, comparable within an allelic series)"
same,binding signal,ALX3 [5],"7.44 upbm affinity estimate (log intensity, higher = more binding, comparable within an allelic series)"
CACCGCCG,binding signal,ALX3 [1],"7.75 upbm affinity estimate (log intensity, higher = more binding, comparable within an allelic series)"
same,binding signal,ALX3 [2],"7.68 upbm affinity estimate (log intensity, higher = more binding, comparable within an allelic series)"
same,binding signal,ALX3 [3],"7.66 upbm affinity estimate (log intensity, higher = more binding, comparable within an allelic series)"
same,binding signal,ALX3 [4],"7.7 upbm affinity estimate (log intensity, higher = more binding, comparable within an allelic series)"
same,binding signal,ALX3 [5],"7.75 upbm affinity estimate (log intensity, higher = more binding, comparable within an allelic series)"
TTATTAAA,binding signal,ALX3 [1],"8.64 upbm affinity estimate (log intensity, higher = more binding, comparable within an allelic series)"
same,binding signal,HOXD13 [6],"10.8 upbm affinity estimate (log intensity, higher = more binding, comparable within an allelic series)"
same,binding signal,HOXD13 [7],"11.9 upbm affinity estimate (log intensity, higher = more binding, comparable within an allelic series)"
same,binding signal,HOXD13 [8],"11.7 upbm affinity estimate (log intensity, higher = more binding, comparable within an allelic series)"
same,binding signal,ALX3 [5],"8.68 upbm affinity estimate (log intensity, higher = more binding, comparable within an allelic series)"
GCACCCCC,binding signal,ALX3 [1],"7.73 upbm affinity estimate (log intensity, higher = more binding, comparable within an allelic series)"
same,binding signal,NKX2-6 [9],"9.22 upbm affinity estimate (log intensity, higher = more binding, comparable within an allelic series)"
same,binding signal,ALX3 [2],"7.8 upbm affinity estimate (log intensity, higher = more binding, comparable within an allelic series)"
same,binding signal,ALX3 [3],"7.58 upbm affinity estimate (log intensity, higher = more binding, comparable within an allelic series)"
same,binding signal,NKX2-6 [10],"9.15 upbm affinity estimate (log intensity, higher = more binding, comparable within an allelic series)"
same,binding signal,ALX3 [4],"7.59 upbm affinity estimate (log intensity, higher = more binding, comparable within an allelic series)"
same,binding signal,ALX3 [5],"7.76 upbm affinity estimate (log intensity, higher = more binding, comparable within an allelic series)"
GGATGGCC,binding signal,ALX3 [1],"7.66 upbm affinity estimate (log intensity, higher = more binding, comparable within an allelic series)"
same,binding signal,ALX3 [2],"7.74 upbm affinity estimate (log intensity, higher = more binding, comparable within an allelic series)"
same,binding signal,ALX3 [3],"7.73 upbm affinity estimate (log intensity, higher = more binding, comparable within an allelic series)"
same,binding signal,ALX3 [4],"7.67 upbm affinity estimate (log intensity, higher = more binding, comparable within an allelic series)"
same,binding signal,ALX3 [5],"7.67 upbm affinity estimate (log intensity, higher = more binding, comparable within an allelic series)"
ACCGCGGT,binding signal,ALX3 [1],"7.85 upbm affinity estimate (log intensity, higher = more binding, comparable within an allelic series)"
same,binding signal,ALX3 [2],"8.03 upbm affinity estimate (log intensity, higher = more binding, comparable within an allelic series)"
same,binding signal,ALX3 [3],"7.86 upbm affinity estimate (log intensity, higher = more binding, comparable within an allelic series)"
same,binding signal,ALX3 [4],"7.92 upbm affinity estimate (log intensity, higher = more binding, comparable within an allelic series)"
same,binding signal,ALX3 [5],"7.86 upbm affinity estimate (log intensity, higher = more binding, comparable within an allelic series)"
GCGCGAGC,binding signal,ALX3 [1],"7.77 upbm affinity estimate (log intensity, higher = more binding, comparable within an allelic series)"
same,binding signal,ALX3 [2],"7.84 upbm affinity estimate (log intensity, higher = more binding, comparable within an allelic series)"
same,binding signal,ALX3 [3],"7.77 upbm affinity estimate (log intensity, higher = more binding, comparable within an allelic series)"
same,binding signal,ALX3 [4],"7.76 upbm affinity estimate (log intensity, higher = more binding, comparable within an allelic series)"
same,binding signal,ALX3 [5],"7.83 upbm affinity estimate (log intensity, higher = more binding, comparable within an allelic series)"
AGGCACGC,binding signal,ALX3 [1],"7.63 upbm affinity estimate (log intensity, higher = more binding, comparable within an allelic series)"
same,binding signal,ALX3 [2],"7.78 upbm affinity estimate (log intensity, higher = more binding, comparable within an allelic series)"
same,binding signal,ALX3 [3],"7.71 upbm affinity estimate (log intensity, higher = more binding, comparable within an allelic series)"
same,binding signal,ALX3 [4],"7.61 upbm affinity estimate (log intensity, higher = more binding, comparable within an allelic series)"
same,binding signal,ALX3 [5],"7.64 upbm affinity estimate (log intensity, higher = more binding, comparable within an allelic series)"
GCTCTGCC,binding signal,ALX3 [1],"7.7 upbm affinity estimate (log intensity, higher = more binding, comparable within an allelic series)"
same,binding signal,ALX3 [2],"7.55 upbm affinity estimate (log intensity, higher = more binding, comparable within an allelic series)"
same,binding signal,VAX1 [11],"7.01 upbm affinity estimate (log intensity, higher = more binding, comparable within an allelic series)"
same,binding signal,ALX3 [3],"7.72 upbm affinity estimate (log intensity, higher = more binding, comparable within an allelic series)"
same,binding signal,ALX3 [4],"7.75 upbm affinity estimate (log intensity, higher = more binding, comparable within an allelic series)"
same,binding signal,VAX1 [12],"7.19 upbm affinity estimate (log intensity, higher = more binding, comparable within an allelic series)"
same,binding signal,ALX3 [5],"7.71 upbm affinity estimate (log intensity, higher = more binding, comparable within an allelic series)"
same,binding signal,VAX1 [13],"7.08 upbm affinity estimate (log intensity, higher = more binding, comparable within an allelic series)"
AGCGGGAC,binding signal,ALX3 [1],"7.69 upbm affinity estimate (log intensity, higher = more binding, comparable within an allelic series)"
same,binding signal,ALX3 [2],"7.54 upbm affinity estimate (log intensity, higher = more binding, comparable within an allelic series)"
same,binding signal,ALX3 [3],"7.62 upbm affinity estimate (log intensity, higher = more binding, comparable within an allelic series)"
same,binding signal,ALX3 [4],"7.69 upbm affinity estimate (log intensity, higher = more binding, comparable within an allelic series)"
same,binding signal,ALX3 [5],"7.73 upbm affinity estimate (log intensity, higher = more binding, comparable within an allelic series)"
ATATAATA,binding signal,ALX3 [1],"8.64 upbm affinity estimate (log intensity, higher = more binding, comparable within an allelic series)"
same,binding signal,PAX4 [14],"10.8 upbm affinity estimate (log intensity, higher = more binding, comparable within an allelic series)"
same,binding signal,PAX4 [15],"10.9 upbm affinity estimate (log intensity, higher = more binding, comparable within an allelic series)"
same,binding signal,ALX3 [5],"8.68 upbm affinity estimate (log intensity, higher = more binding, comparable within an allelic series)"
CGCTCCCC,binding signal,ALX3 [1],"7.64 upbm affinity estimate (log intensity, higher = more binding, comparable within an allelic series)"
same,binding signal,ALX3 [2],"7.58 upbm affinity estimate (log intensity, higher = more binding, comparable within an allelic series)"
same,binding signal,ALX3 [3],"7.75 upbm affinity estimate (log intensity, higher = more binding, comparable within an allelic series)"
same,binding signal,ALX3 [4],"7.7 upbm affinity estimate (log intensity, higher = more binding, comparable within an allelic series)"
same,binding signal,ALX3 [5],"7.67 upbm affinity estimate (log intensity, higher = more binding, comparable within an allelic series)"
ATTTACGG,binding signal,ALX3 [1],"8.3 upbm affinity estimate (log intensity, higher = more binding, comparable within an allelic series)"
same,binding signal,ALX3 [2],"10.1 upbm affinity estimate (log intensity, higher = more binding, comparable within an allelic series)"
ATAAATGG,binding signal,ALX3 [1],"8.33 upbm affinity estimate (log intensity, higher = more binding, comparable within an allelic series)"
same,binding signal,ALX3 [2],"9.85 upbm affinity estimate (log intensity, higher = more binding, comparable within an allelic series)"
ACCCCCGC,binding signal,ALX3 [1],"7.74 upbm affinity estimate (log intensity, higher = more binding, comparable within an allelic series)"
same,binding signal,ALX3 [2],"7.66 upbm affinity estimate (log intensity, higher = more binding, comparable within an allelic series)"
same,binding signal,PROP1 [16],"6.56 upbm affinity estimate (log intensity, higher = more binding, comparable within an allelic series)"
same,binding signal,PROP1 [17],"6.52 upbm affinity estimate (log intensity, higher = more binding, comparable within an allelic series)"
same,binding signal,ALX3 [3],"7.66 upbm affinity estimate (log intensity, higher = more binding, comparable within an allelic series)"
same,binding signal,ALX3 [4],"7.68 upbm affinity estimate (log intensity, higher = more binding, comparable within an allelic series)"
same,binding signal,PROP1 [18],"6.34 upbm affinity estimate (log intensity, higher = more binding, comparable within an allelic series)"
same,binding signal,ALX3 [5],"7.73 upbm affinity estimate (log intensity, higher = more binding, comparable within an allelic series)"
CAGCACCC,binding signal,ALX3 [1],"7.8 upbm affinity estimate (log intensity, higher = more binding, comparable within an allelic series)"
same,binding signal,ALX3 [2],"7.73 upbm affinity estimate (log intensity, higher = more binding, comparable within an allelic series)"
same,binding signal,ALX3 [3],"7.75 upbm affinity estimate (log intensity, higher = more binding, comparable within an allelic series)"
same,binding signal,ALX3 [4],"7.68 upbm affinity estimate (log intensity, higher = more binding, comparable within an allelic series)"
same,binding signal,ALX3 [5],"7.8 upbm affinity estimate (log intensity, higher = more binding, comparable within an allelic series)"
AATATTCG,binding signal,ALX3 [1],"8.28 upbm affinity estimate (log intensity, higher = more binding, comparable within an allelic series)"
same,binding signal,ALX3 [2],"9.33 upbm affinity estimate (log intensity, higher = more binding, comparable within an allelic series)"
CTCCAGCC,binding signal,ALX3 [1],"7.6 upbm affinity estimate (log intensity, higher = more binding, comparable within an allelic series)"
same,binding signal,ALX3 [2],"7.5 upbm affinity estimate (log intensity, higher = more binding, comparable within an allelic series)"
same,binding signal,ALX3 [3],"7.62 upbm affinity estimate (log intensity, higher = more binding, comparable within an allelic series)"
same,binding signal,ALX3 [4],"7.62 upbm affinity estimate (log intensity, higher = more binding, comparable within an allelic series)"
same,binding signal,ALX3 [5],"7.57 upbm affinity estimate (log intensity, higher = more binding, comparable within an allelic series)"
GTTATGCA,binding signal,ALX3 [1],"8.13 upbm affinity estimate (log intensity, higher = more binding, comparable within an allelic series)"
same,binding signal,ALX3 [2],"9.19 upbm affinity estimate (log intensity, higher = more binding, comparable within an allelic series)"
same,binding signal,ALX3 [5],"8.22 upbm affinity estimate (log intensity, higher = more binding, comparable within an allelic series)"
